# Test results from publication PMC11006913.
# Positions count from the first letter of the chain named.
# Tests used:
# Experiment in all cases: PBM; 200 nM protein, PBS
# Details in all cases: dsDNA, one strand shown
# VENTX [1] = molecular target: T1, VENTX (Homo sapiens, UniProt O95231 78-163, R121Q)
# T1 sequence: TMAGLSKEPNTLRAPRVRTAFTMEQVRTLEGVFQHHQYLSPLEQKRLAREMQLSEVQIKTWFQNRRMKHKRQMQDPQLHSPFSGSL
# HOXB9 [2] = molecular target: HOXB9 (Homo sapiens, UniProt P17482 171-250, T197M)
# SIX6 [3] = molecular target: T2, SIX6 (Homo sapiens, UniProt O95475 114-200, L167I)
# T2 sequence: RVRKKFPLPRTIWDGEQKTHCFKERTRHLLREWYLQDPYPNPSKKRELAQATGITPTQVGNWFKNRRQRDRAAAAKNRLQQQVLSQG
# VENTX [4] = molecular target: T3, VENTX (Homo sapiens, UniProt O95231 78-163)
# T3 sequence: T1 sequence with Q44R
# SIX6 [5] = molecular target: T4, SIX6 (Homo sapiens, UniProt O95475 114-200, L143V)
# T4 sequence: T2 sequence with L30V, I54L
# SIX6 [6] = molecular target: T5, SIX6 (Homo sapiens, UniProt O95475 114-200, H141N)
# T5 sequence: T2 sequence with H28N, I54L
# SIX6 [7] = molecular target: T6, SIX6 (Homo sapiens, UniProt O95475 114-200, T165P)
# T6 sequence: T2 sequence with T52P, I54L
# VENTX [8] = molecular target: T7, VENTX (Homo sapiens, UniProt O95231 78-163, Y115F)
# T7 sequence: T1 sequence with Y38F, Q44R
# SIX6 [9] = molecular target: T8, SIX6 (Homo sapiens, UniProt O95475 114-200, L167M)
# T8 sequence: T2 sequence with I54M
# SIX6 [10] = molecular target: T9, SIX6 (Homo sapiens, UniProt O95475 114-200, L143M)
# T9 sequence: T2 sequence with L30M, I54L
# SIX6 [11] = molecular target: T10, SIX6 (Homo sapiens, UniProt O95475 114-200, L143I)
# T10 sequence: T2 sequence with L30I, I54L
# SIX6 [12] = molecular target: T11, SIX6 (Homo sapiens, UniProt O95475 114-200, T165G)
# T11 sequence: T2 sequence with T52G, I54L
# HOXB9 [13] = molecular target: HOXB9 (Homo sapiens, UniProt P17482 171-250)
# SIX6 [14] = molecular target: T12, SIX6 (Homo sapiens, UniProt O95475 114-200, T139Q)
# T12 sequence: T2 sequence with T26Q, I54L
# MSX2 [15] = molecular target: MSX2 (Homo sapiens, UniProt P35548 130-214, R199I)
# SIX6 [16] = molecular target: T13, SIX6 (Homo sapiens, UniProt O95475 114-200, T165A)
# T13 sequence: T2 sequence with T52A, I54L
# MSX2 [17] = molecular target: MSX2 (Homo sapiens, UniProt P35548 130-214)
# SIX6 [18] = molecular target: T14, SIX6 (Homo sapiens, UniProt O95475 114-200, L167V)
# T14 sequence: T2 sequence with I54V
# SIX6 [19] = molecular target: T15, SIX6 (Homo sapiens, UniProt O95475 114-200)
# T15 sequence: T2 sequence with I54L
# SIX6 [20] = molecular target: T16, SIX6 (Homo sapiens, UniProt O95475 114-200, T165I)
# T16 sequence: T2 sequence with T52I, I54L
# HOXB9 [21] = molecular target: HOXB9 (Homo sapiens, UniProt P17482 171-250, R186Q)
# MSX2 [22] = molecular target: MSX2 (Homo sapiens, UniProt P35548 130-214, F161Y)
# HOXC9 [23] = molecular target: HOXC9 (Homo sapiens, UniProt P31274 178-260, K195R)
# PAX4 [24] = molecular target: T17, PAX4 (Homo sapiens, UniProt O43316 9-242, R200K)
# T17 sequence: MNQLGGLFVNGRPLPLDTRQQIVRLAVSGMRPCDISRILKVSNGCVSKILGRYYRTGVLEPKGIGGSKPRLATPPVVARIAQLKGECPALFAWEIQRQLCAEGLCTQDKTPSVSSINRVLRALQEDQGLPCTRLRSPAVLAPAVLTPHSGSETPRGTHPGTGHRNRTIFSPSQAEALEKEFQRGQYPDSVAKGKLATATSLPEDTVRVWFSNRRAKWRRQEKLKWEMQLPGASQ
# HOXC9 [25] = molecular target: HOXC9 (Homo sapiens, UniProt P31274 178-260)
# HOXC9 [26] = molecular target: HOXC9 (Homo sapiens, UniProt P31274 178-260, R193K)
# PAX4 [27] = molecular target: T18, PAX4 (Homo sapiens, UniProt O43316 9-242, R227W)
# T18 sequence: T17 sequence with K192R, R219W
# HOXC9 [28] = molecular target: HOXC9 (Homo sapiens, UniProt P31274 178-260, R222W)
# HOXA4 [29] = molecular target: HOXA4 (Homo sapiens, UniProt Q00056 201-287, W262R)
# ALX4 [30] = molecular target: ALX4 (Homo sapiens, UniProt Q9H161 200-286)
# ALX4 [31] = molecular target: ALX4 (Homo sapiens, UniProt Q9H161 200-286, Q225E)
# HOXA4 [32] = molecular target: HOXA4 (Homo sapiens, UniProt Q00056 201-287, R217L)
# NKX2-6 [33] = molecular target: T19, NKX2-6 (Homo sapiens, UniProt A6NCS4 118-204)
# T19 sequence: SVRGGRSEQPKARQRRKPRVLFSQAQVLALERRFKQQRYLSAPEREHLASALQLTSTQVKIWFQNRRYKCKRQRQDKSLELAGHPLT
# HOXA4 [34] = molecular target: HOXA4 (Homo sapiens, UniProt Q00056 201-287)
# NKX2-6 [35] = molecular target: T20, NKX2-6 (Homo sapiens, UniProt A6NCS4 118-204, F151L)
# T20 sequence: T19 sequence with F34L
# HOXA4 [36] = molecular target: HOXA4 (Homo sapiens, UniProt Q00056 201-287, W262F)
# HOXA4 (Homo sapiens, UniProt Q00056 201-287, W262F), sequence (Q00056 201-287 W262F): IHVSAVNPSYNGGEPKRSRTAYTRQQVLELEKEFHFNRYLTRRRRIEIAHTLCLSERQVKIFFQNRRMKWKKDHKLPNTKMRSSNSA
# HOXC9 (Homo sapiens, UniProt P31274 178-260, K195R), sequence (P31274 178-260 K195R): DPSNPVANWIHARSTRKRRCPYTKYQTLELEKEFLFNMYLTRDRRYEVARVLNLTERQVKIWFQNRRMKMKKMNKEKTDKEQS
# HOXC9 (Homo sapiens, UniProt P31274 178-260), sequence (P31274 178-260): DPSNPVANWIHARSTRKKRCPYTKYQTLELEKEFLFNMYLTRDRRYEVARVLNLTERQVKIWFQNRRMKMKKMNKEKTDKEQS
# HOXC9 (Homo sapiens, UniProt P31274 178-260, R193K), sequence (P31274 178-260 R193K): as the sequence (P31274 178-260) above, with R16K counted along it
# HOXC9 (Homo sapiens, UniProt P31274 178-260, R222W), sequence (P31274 178-260 R222W): as the sequence (P31274 178-260) above, with R45W counted along it
# MSX2 (Homo sapiens, UniProt P35548 130-214, R199I), sequence (P35548 130-214 R199I): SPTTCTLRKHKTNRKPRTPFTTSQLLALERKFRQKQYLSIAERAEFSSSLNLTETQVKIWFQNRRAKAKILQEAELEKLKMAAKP
# HOXB9 (Homo sapiens, UniProt P17482 171-250), sequence (P17482 171-250): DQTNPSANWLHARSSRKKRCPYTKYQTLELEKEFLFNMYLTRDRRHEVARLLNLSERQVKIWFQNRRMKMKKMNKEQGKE
# HOXA4 (Homo sapiens, UniProt Q00056 201-287), sequence (Q00056 201-287): as the sequence (Q00056 201-287 W262F) above, with F62W counted along it
# MSX2 (Homo sapiens, UniProt P35548 130-214), sequence (P35548 130-214): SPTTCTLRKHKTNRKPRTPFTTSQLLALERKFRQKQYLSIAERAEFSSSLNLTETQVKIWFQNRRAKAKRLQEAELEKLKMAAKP
# HOXB9 (Homo sapiens, UniProt P17482 171-250, T197M), sequence (P17482 171-250 T197M): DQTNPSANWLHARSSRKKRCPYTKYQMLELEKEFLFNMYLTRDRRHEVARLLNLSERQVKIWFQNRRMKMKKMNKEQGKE
# HOXA4 (Homo sapiens, UniProt Q00056 201-287, W262R), sequence (Q00056 201-287 W262R): as the sequence (Q00056 201-287 W262F) above, with F62R counted along it
# ALX4 (Homo sapiens, UniProt Q9H161 200-286), sequence (Q9H161 200-286): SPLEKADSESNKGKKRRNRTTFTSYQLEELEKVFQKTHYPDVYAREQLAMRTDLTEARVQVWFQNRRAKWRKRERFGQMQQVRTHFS
# HOXB9 (Homo sapiens, UniProt P17482 171-250, R186Q), sequence (P17482 171-250 R186Q): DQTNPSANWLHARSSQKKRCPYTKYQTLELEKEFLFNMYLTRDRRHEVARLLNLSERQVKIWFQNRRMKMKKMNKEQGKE
# ALX4 (Homo sapiens, UniProt Q9H161 200-286, Q225E), sequence (Q9H161 200-286 Q225E): as the sequence (Q9H161 200-286) above, with Q26E counted along it
# HOXA4 (Homo sapiens, UniProt Q00056 201-287, R217L), sequence (Q00056 201-287 R217L): as the sequence (Q00056 201-287 W262F) above, with R17L, F62W counted along it
# MSX2 (Homo sapiens, UniProt P35548 130-214, F161Y), sequence (P35548 130-214 F161Y): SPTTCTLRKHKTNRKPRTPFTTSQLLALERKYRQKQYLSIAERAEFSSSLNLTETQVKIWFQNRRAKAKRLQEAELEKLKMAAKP
sequence,measurement,setting,value
GCGCGCCC,binding signal,VENTX [1],"8.19 upbm affinity estimate (log intensity, higher = more binding, comparable within an allelic series)"
same,binding signal,HOXB9 [2],"8.46 upbm affinity estimate (log intensity, higher = more binding, comparable within an allelic series)"
same,binding signal,SIX6 [3],"8.73 upbm affinity estimate (log intensity, higher = more binding, comparable within an allelic series)"
same,binding signal,VENTX [4],"8.26 upbm affinity estimate (log intensity, higher = more binding, comparable within an allelic series)"
same,binding signal,SIX6 [5],"8.71 upbm affinity estimate (log intensity, higher = more binding, comparable within an allelic series)"
same,binding signal,SIX6 [6],"8.79 upbm affinity estimate (log intensity, higher = more binding, comparable within an allelic series)"
same,binding signal,SIX6 [7],"8.94 upbm affinity estimate (log intensity, higher = more binding, comparable within an allelic series)"
same,binding signal,VENTX [8],"8.22 upbm affinity estimate (log intensity, higher = more binding, comparable within an allelic series)"
same,binding signal,SIX6 [9],"8.76 upbm affinity estimate (log intensity, higher = more binding, comparable within an allelic series)"
same,binding signal,SIX6 [10],"8.75 upbm affinity estimate (log intensity, higher = more binding, comparable within an allelic series)"
same,binding signal,SIX6 [11],"8.78 upbm affinity estimate (log intensity, higher = more binding, comparable within an allelic series)"
same,binding signal,SIX6 [12],"8.82 upbm affinity estimate (log intensity, higher = more binding, comparable within an allelic series)"
same,binding signal,HOXB9 [13],"8.66 upbm affinity estimate (log intensity, higher = more binding, comparable within an allelic series)"
same,binding signal,SIX6 [14],"8.77 upbm affinity estimate (log intensity, higher = more binding, comparable within an allelic series)"
same,binding signal,MSX2 [15],"9.61 upbm affinity estimate (log intensity, higher = more binding, comparable within an allelic series)"
same,binding signal,SIX6 [16],"8.75 upbm affinity estimate (log intensity, higher = more binding, comparable within an allelic series)"
same,binding signal,MSX2 [17],"9.64 upbm affinity estimate (log intensity, higher = more binding, comparable within an allelic series)"
same,binding signal,SIX6 [18],"8.91 upbm affinity estimate (log intensity, higher = more binding, comparable within an allelic series)"
same,binding signal,SIX6 [19],"8.8 upbm affinity estimate (log intensity, higher = more binding, comparable within an allelic series)"
same,binding signal,SIX6 [20],"8.71 upbm affinity estimate (log intensity, higher = more binding, comparable within an allelic series)"
same,binding signal,HOXB9 [21],"8.61 upbm affinity estimate (log intensity, higher = more binding, comparable within an allelic series)"
same,binding signal,MSX2 [22],"9.62 upbm affinity estimate (log intensity, higher = more binding, comparable within an allelic series)"
ACGCATTA,binding signal,VENTX [1],"10.4 upbm affinity estimate (log intensity, higher = more binding, comparable within an allelic series)"
same,binding signal,HOXC9 [23],"11.2 upbm affinity estimate (log intensity, higher = more binding, comparable within an allelic series)"
same,binding signal,PAX4 [24],"11.6 upbm affinity estimate (log intensity, higher = more binding, comparable within an allelic series)"
same,binding signal,HOXC9 [25],"11.2 upbm affinity estimate (log intensity, higher = more binding, comparable within an allelic series)"
same,binding signal,HOXC9 [26],"11.2 upbm affinity estimate (log intensity, higher = more binding, comparable within an allelic series)"
same,binding signal,PAX4 [27],"10.9 upbm affinity estimate (log intensity, higher = more binding, comparable within an allelic series)"
GGCACCAC,binding signal,VENTX [1],"8.11 upbm affinity estimate (log intensity, higher = more binding, comparable within an allelic series)"
same,binding signal,HOXC9 [23],"9.65 upbm affinity estimate (log intensity, higher = more binding, comparable within an allelic series)"
same,binding signal,VENTX [4],"8.1 upbm affinity estimate (log intensity, higher = more binding, comparable within an allelic series)"
same,binding signal,VENTX [8],"8.09 upbm affinity estimate (log intensity, higher = more binding, comparable within an allelic series)"
same,binding signal,HOXC9 [25],"9.66 upbm affinity estimate (log intensity, higher = more binding, comparable within an allelic series)"
same,binding signal,HOXC9 [26],"9.65 upbm affinity estimate (log intensity, higher = more binding, comparable within an allelic series)"
same,binding signal,HOXC9 [28],"9.76 upbm affinity estimate (log intensity, higher = more binding, comparable within an allelic series)"
CGGAGGGA,binding signal,VENTX [1],"8.11 upbm affinity estimate (log intensity, higher = more binding, comparable within an allelic series)"
same,binding signal,HOXA4 [29],"9.84 upbm affinity estimate (log intensity, higher = more binding, comparable within an allelic series)"
same,binding signal,HOXC9 [23],"9.42 upbm affinity estimate (log intensity, higher = more binding, comparable within an allelic series)"
same,binding signal,VENTX [4],"7.97 upbm affinity estimate (log intensity, higher = more binding, comparable within an allelic series)"
same,binding signal,ALX4 [30],"7.87 upbm affinity estimate (log intensity, higher = more binding, comparable within an allelic series)"
same,binding signal,VENTX [8],"8.17 upbm affinity estimate (log intensity, higher = more binding, comparable within an allelic series)"
same,binding signal,ALX4 [31],"8.03 upbm affinity estimate (log intensity, higher = more binding, comparable within an allelic series)"
same,binding signal,HOXA4 [32],"9.72 upbm affinity estimate (log intensity, higher = more binding, comparable within an allelic series)"
same,binding signal,HOXC9 [25],"9.45 upbm affinity estimate (log intensity, higher = more binding, comparable within an allelic series)"
same,binding signal,NKX2-6 [33],"9.02 upbm affinity estimate (log intensity, higher = more binding, comparable within an allelic series)"
same,binding signal,HOXC9 [26],"9.42 upbm affinity estimate (log intensity, higher = more binding, comparable within an allelic series)"
same,binding signal,HOXA4 [34],"9.76 upbm affinity estimate (log intensity, higher = more binding, comparable within an allelic series)"
same,binding signal,NKX2-6 [35],"9.3 upbm affinity estimate (log intensity, higher = more binding, comparable within an allelic series)"
same,binding signal,HOXC9 [28],"9.69 upbm affinity estimate (log intensity, higher = more binding, comparable within an allelic series)"
same,binding signal,HOXA4 [36],"9.79 upbm affinity estimate (log intensity, higher = more binding, comparable within an allelic series)"
GGCGGAAC,binding signal,VENTX [1],"8.14 upbm affinity estimate (log intensity, higher = more binding, comparable within an allelic series)"
same,binding signal,SIX6 [3],"8.85 upbm affinity estimate (log intensity, higher = more binding, comparable within an allelic series)"
same,binding signal,VENTX [4],"8.22 upbm affinity estimate (log intensity, higher = more binding, comparable within an allelic series)"
same,binding signal,SIX6 [5],"8.81 upbm affinity estimate (log intensity, higher = more binding, comparable within an allelic series)"
same,binding signal,SIX6 [6],"8.78 upbm affinity estimate (log intensity, higher = more binding, comparable within an allelic series)"
same,binding signal,SIX6 [7],"8.99 upbm affinity estimate (log intensity, higher = more binding, comparable within an allelic series)"
same,binding signal,VENTX [8],"8.15 upbm affinity estimate (log intensity, higher = more binding, comparable within an allelic series)"
same,binding signal,SIX6 [9],"8.81 upbm affinity estimate (log intensity, higher = more binding, comparable within an allelic series)"
same,binding signal,SIX6 [10],"8.85 upbm affinity estimate (log intensity, higher = more binding, comparable within an allelic series)"
same,binding signal,SIX6 [11],"8.84 upbm affinity estimate (log intensity, higher = more binding, comparable within an allelic series)"
same,binding signal,SIX6 [12],"8.85 upbm affinity estimate (log intensity, higher = more binding, comparable within an allelic series)"
same,binding signal,SIX6 [14],"8.82 upbm affinity estimate (log intensity, higher = more binding, comparable within an allelic series)"
same,binding signal,SIX6 [16],"8.85 upbm affinity estimate (log intensity, higher = more binding, comparable within an allelic series)"
same,binding signal,SIX6 [18],"8.86 upbm affinity estimate (log intensity, higher = more binding, comparable within an allelic series)"
same,binding signal,SIX6 [19],"8.77 upbm affinity estimate (log intensity, higher = more binding, comparable within an allelic series)"
same,binding signal,SIX6 [20],"8.82 upbm affinity estimate (log intensity, higher = more binding, comparable within an allelic series)"
